Results on 31 compounds are retold here after PubChem BioAssay (NCATS).

Results filed as inconclusive are left out. A call without a number means that no potency is given here. Activity calls are given as the source filed them. Calls follow the shape of the dose curve; as a rule, active = well fitted inhibition curve with a large enough effect; inconclusive = small, poorly fitted or top-dose-only effect; inactive = no such curve, though single readings can be large or run the other way.
Potency is read from the fitted curve at half-maximal effect.

This test has as its system Zika virus NS2B-NS3 protease (unlinked). Description: Optimization of GU AMC qHTS for Zika virus inhibitors: Unlinked NS2B-NS3 protease assay (AID 1347151). Also: nearly all actives have a fitted effect of over 80% in size. The following applies: recombinant ZIKV NS2B-NS3 protease, fluorogenic AMC substrate; series mostly up to 52.5 µM. In a few lines: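 In this qHTS, compounds acted on 25 nM unlinked Zika NS2B–NS3 in pH 8.0 Tris/Tween buffer. Cleavage of an AMC peptide ran 15 min at room temperature, to about 20% conversion.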
On the technique in general: qHTS replaces the single test concentration by a dilution series.
As to `CN1CCC[C@@H]1Cc1c[nH]c2ccc(Nc3ncccc3[N+](=O)[O-])cc12`, the Potency entry is “inactive”.
Turning to `CN1CCC(c2c[nH]c3ccc(O)cc23)CC1`, the Potency entry is “inactive”.
As for `Nc1ccc(CCN2CCN(c3cccc(C(F)(F)F)c3)CC2)cc1`, the entry is “inactive”.
As for `CCCN(CCC)[C@H]1CCc2c(F)ccc(O)c2C1`, the Potency entry was “inactive”.
Regarding `Clc1ccc(N2CC3CCC(C2)N3)nn1`, the Potency result is “inactive”.
Regarding `N=C(N)c1ccc(CS(=O)(=O)F)cc1`, the Potency entry was “inactive”.
In the case of `CCNC(=O)[C@H]1O[C@@H](n2cnc3c(N)ncnc32)[C@H](O)[C@@H]1O`, the Potency result was “inactive”.
With `Oc1ccc2c3c1O[C@H]1c4oc5ccccc5c4C[C@@]4(O)C(C2)N(CC2CC2)CCC314` (stereo partly specified) the entry was “inactive”; with `Cc1o[nH]c(=O)c1CC(N)C(=O)O` (stereo unspecified), “inactive”; with `Cc1c2ccncc2c(C)c2c1[nH]c1ccccc12`, 21.2 µM (active).
Consider `COc1ccc2[nH]cc(CCN)c2c1`, for which the Potency entry is “inactive”.
Take `O=[N+]([O-])c1ccc2nc(N3CCNCC3)ccc2c1`: the Potency result was “inactive”.
As to `CC(=O)OCC1=C(C(=O)O)N2C(=O)[C@@H](NC(=O)CCC[C@@H](N)C(=O)O)[C@H]2SC1`, the Potency result was “inactive”.
As to `NC(=O)c1ccc(OCC(O)CN2CC=C(c3ccc(F)cc3)CC2)cc1` (stereo unspecified), the Potency result was “inactive”.
With `CC(C)(C)c1cc(C=C(C#N)C#N)cc(C(C)(C)C)c1O`, the Potency is 10.6 µM (active).
Take `Cc1[nH]c2ccc(O)cc2c1CCN`: the Potency entry is “inactive”.
With `C=CCN1CCC23c4c5ccc(O)c4O[C@H]2C(=O)CC[C@@]3(O)C1C5` (stereo partly specified), the Potency entry was “inactive”.
As for `CO[C@H]1CC=C2CCN3CCC4=C(CC(=O)OC4)[C@]23C1`, the entry is “inactive”.
With `CCOC(=O)c1ncn2c1[C@@H]1CCCN1C(=O)c1cc(OC)ccc1-2`, the Potency result was “inactive”.
Take `C[N+]1(C)CCc2cc3c(cc2[C@H]1[C@@H]1OC(=O)c2c1ccc1c2OCO1)OCO3`: the Potency entry is “inactive”.
For `CN1CC[C@@]2(C)c3cc(OC(=O)Nc4ccccc4)ccc3N(C)[C@@H]12`, the Potency entry was “inactive”.
Turning to `CC(N)Cc1c[nH]c2ccc(OCc3cccs3)cc12` (stereo unspecified), the Potency result was “inactive”.
With `CCCN(CCC)[C@@H]1CCc2cccc(O)c2C1` the entry was “inactive”; with `CCN1C[C@@]2(COC)C3[C@@H](OC)C4[C@@H]1C3([C@@H]1C[C@]3(O)[C@H](OC(=O)c5ccccc5)[C@@H]1[C@]4(OC(C)=O)[C@@H](O)[C@@H]3OC)[C@H](OC)C[C@H]2O`, “inactive”; with `COc1ccc2[nH]c3c(c2c1)CCNC3`, 26.7 µM (active).
`Ic1ccccc1CNC1C2CCN(CC2)C1C(c1ccccc1)c1ccccc1` (stereo unspecified): the Potency entry was “inactive”.
For the compound `CC(N)Cc1c[nH]c2ccc(O)cc12` (stereo unspecified), the Potency result was “inactive”.
As for `Oc1ccc2c3c1O[C@H]1c4[nH]c5ccccc5c4C[C@@]4(O)C(C2)N(CC2CC2)CCC314` (stereo partly specified), the entry is “inactive”.
As for `COC(=O)N1CCN(C(=O)Cc2ccc(Cl)c(Cl)c2)C(CN2CCCC2)C1` (stereo unspecified), the entry is “inactive”.
With `O=C1CC[C@@]2(O)C3Cc4ccc(O)c5c4C2(CCN3CC2CC2)[C@H]1O5` (stereo partly specified) the entry was “inactive”; with `CC(C)(O)[C@@H]1C2OC(=O)[C@@H]1[C@]1(O)C[C@H]3O[C@]34C(=O)O[C@H]2[C@]14C` (tested in a mixture with another compound), “inactive”.
